In all, about 33,000 sequences were measured (“E-score (-0.5 to 0.5)”: median about -0.012, highest 2% from about 0.27 on). Only a selection was taken, and the highest values are over-represented in it overall.
These sequences were tested against T1, Vhr1 (UniProt P40522) (assay: PBM E-score (8-mer binding enrichment) (E-score (-0.5 to 0.5)); higher = stronger / more preferred TF binding). Conditions: protein concentration: 200 nM; construct: GST-full length.
T1 sequence: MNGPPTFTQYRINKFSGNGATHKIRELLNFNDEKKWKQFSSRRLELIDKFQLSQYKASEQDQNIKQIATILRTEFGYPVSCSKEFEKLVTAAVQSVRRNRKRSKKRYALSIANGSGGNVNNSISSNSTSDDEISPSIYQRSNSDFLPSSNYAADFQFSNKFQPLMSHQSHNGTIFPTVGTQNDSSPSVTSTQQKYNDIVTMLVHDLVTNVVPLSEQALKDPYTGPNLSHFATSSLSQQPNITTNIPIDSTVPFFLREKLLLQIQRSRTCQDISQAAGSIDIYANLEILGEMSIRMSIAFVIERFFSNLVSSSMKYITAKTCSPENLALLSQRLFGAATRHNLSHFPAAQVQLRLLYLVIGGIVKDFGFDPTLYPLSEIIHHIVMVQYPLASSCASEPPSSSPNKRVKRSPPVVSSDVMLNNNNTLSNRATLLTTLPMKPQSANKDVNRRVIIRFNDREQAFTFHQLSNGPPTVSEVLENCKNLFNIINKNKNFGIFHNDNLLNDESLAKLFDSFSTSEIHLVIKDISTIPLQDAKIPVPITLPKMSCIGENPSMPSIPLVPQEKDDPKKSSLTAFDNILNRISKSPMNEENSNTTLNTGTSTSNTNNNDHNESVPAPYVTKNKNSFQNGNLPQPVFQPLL
Outline: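 Universal all-10-mer Agilent arrays, fresh or stripped once, were converted to double-stranded form by primer extension. GST-tagged yeast transcription factors from PURExpress in vitro transcription/translation, full-length or DNA-binding domain only, were applied at about 100-200 nM and detected with fluorescent anti-GST. After masliner normalisation, the Universal PBM Analysis Suite scored each ungapped eight-base word together with its reverse complement by E-score.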

| Sequence | PBM E-score |
| --- | --- |
| CGGACTAC | 0.0519 |
| CGGTAGAC | -0.00049 |
| ATGATACA | 0.289 |
| TAGAGGGA | -0.0999 |
| ATATTATG | 0.324 |
| GGAGTCGA | 0.122 |
| GCTCATCA | 0.109 |
| AAGTCACC | 0.301 |
| CGTCAGCC | 0.044 |
| CCCAACCA | 0.275 |
| ATTATACG | 0.303 |
| ACTACACA | 0.327 |
| AACCGCGT | 0.0481 |
| ATACTGTC | 0.137 |
| TCTGCCCA | -0.179 |
| ACCCACCT | 0.0548 |
| AATACAGG | 0.111 |
| AAACACTA | 0.0776 |
| AGGAACCT | -0.0548 |
| ATGATTCG | 0.412 |
| TGAATCCA | 0.185 |
| ACCGCCCG | -0.058 |
| CTGAATTA | -0.00808 |
| ATATTCTA | 0.122 |
| GTAACCAA | 0.103 |

| Sequence | PBM E-score |
| --- | --- |
| CATTGGCG | 0.00375 |
| AGTCGCAG | 0.24 |
| CCACACCA | 0.141 |
| AATCACCT | 0.312 |
| CTACCTCC | 0.241 |
| GGTAGCGA | -0.0248 |
| GGTACTCA | 0.281 |
| TCCTGACA | 0.107 |
| AACGTCAA | -0.269 |
| AAGACTAC | 0.122 |
| CTGCCCCA | 0.0236 |
| CTCAGTGA | 0.111 |
| CCGAACCA | 0.0572 |
| CGACTCAA | 0.386 |
| CCGCATGA | 0.146 |
| TGACTCAA | 0.468 |
| AACTCGCA | -0.0141 |
| TCTGTTCA | 0.151 |
| CACAATGC | 0.132 |
| GGTCTGAC | 0.226 |
| CAAACAGG | 0.0517 |
| CGCGACTC | 0.449 |
| AGAATCAG | 0.283 |
| AGCCATGC | 0.128 |
| CCCGACTC | 0.426 |

| Sequence | PBM E-score |
| --- | --- |
| CGATGGGA | -0.0641 |
| CATTAGCA | -0.152 |
| ACTATGTG | 0.292 |
| GTGTGTTA | 0.278 |
| GAAGAATC | -0.1 |
| CATACTCA | 0.285 |
| ACCCACAT | 0.271 |
| ATTATACC | 0.112 |
| TAGAAGGA | -0.332 |
| GCATCCAC | 0.0832 |
| ATGACTTA | 0.349 |
| GACTCAAC | 0.42 |
| AACGAGTA | 0.134 |
| AGCGCATA | -0.0303 |
| CTGATTAC | 0.278 |
| ACGTGACG | -0.137 |
| ATATATCA | 0.0989 |
| TCCATGAA | 0.123 |
| CCCGACTA | 0.206 |
| AACCTCAA | -0.195 |
| AGAGTCAT | 0.45 |
| AGCCATGG | 0.281 |
| GCAAACTA | 0.0776 |
| CCTCATCG | 0.0284 |
| AGGACTGA | -0.143 |

| Sequence | PBM E-score |
| --- | --- |
| GCCATGAC | 0.0961 |
| CACAGACA | 0.0563 |
| GTGCGATA | 0.0799 |
| CCACCTGG | -0.0837 |
| ATGACCAC | 0.176 |
| CCAGCATA | 0.0195 |
| ACAGAGTG | 0.0123 |
| ACCCATGG | 0.211 |
| CGCTCCCC | -0.16 |
| GAGTAACC | 0.106 |
| GCCGCGGC | 0.237 |
| ACTCTCAG | -0.0997 |
| GTCATCAC | 0.229 |
| CGGAGGAC | 0.00537 |
| CACCGCCA | 0.242 |
| AGTCGCGC | 0.374 |
| CATTCAGC | -0.161 |
| ATCCACCA | 0.113 |
| CCAGTCAC | 0.296 |
| ACTTGCGA | 0.0242 |
| CGTCGACG | 0.161 |
| GAGAGTAA | 0.0595 |
| CACGAGTG | -0.0364 |
| AGCTGACT | 0.413 |
| ATACTCAC | 0.17 |

| Sequence | PBM E-score |
| --- | --- |
| ATGTGTGC | 0.12 |
| CATCATAG | 0.266 |
| GGTGGGGA | 0.378 |
| AGTCATGC | 0.443 |
| AGGAATCG | 0.0478 |
| GGTACTTA | -0.103 |
| AGGACTGG | 0.113 |
| AACATCGG | 0.0341 |
| ATGATTAC | 0.391 |
| AGGATGAA | -0.0977 |
| CCAGACAC | -0.0651 |
| CAGATTCG | 0.069 |
| GCGAGACC | -0.049 |
| ACTCTCAT | 0.027 |
| ACCCGCGA | 0.144 |
| ACAGTCAC | 0.242 |
| AATTTAGT | 0.256 |
| CCCTGCAC | -0.0585 |
| CTCATCAG | 0.312 |
| CCTCCCCC | -0.19 |
| GACTCCGC | 0.38 |
| GCACCCCA | 0.151 |
| CATGCATG | 0.117 |
| AGGCTGAG | -0.0574 |
| CGTGACTC | 0.472 |

| Sequence | PBM E-score |
| --- | --- |
| TAACAGAA | -0.069 |
| CAGACTAA | 0.117 |
| GCTATGAC | 0.201 |
| GGGAGTAA | 0.0449 |
| GTACCTAA | -0.0816 |
| CCTGACAA | 0.0179 |
| ATCACTGA | 0.136 |
| ACTGGCGA | 0.124 |
| GACTCAGA | 0.308 |
| GAGACTAA | -0.00777 |
| CCTGAGGA | -0.0328 |
| CAACTTGG | 0.0538 |
| AGTCAACG | 0.278 |
| AGGATCCA | 0.0343 |
| ATGCTTGA | 0.0306 |
| AGTAAATC | 0.0723 |
| TCAGTTAA | -0.108 |
| GAAAGTTC | -0.349 |
| AGTGGGAC | 0.0716 |
| TTGGTAAA | -0.12 |
| ATTAGTCG | 0.279 |
| AGGATTCA | -0.0305 |
| CCTCACAC | -0.0104 |
| CACGGTGG | 0.273 |
| GAGTTAGA | -0.0441 |

| Sequence | PBM E-score |
| --- | --- |
| CGATATGA | 0.125 |
| ACAACCCC | -0.061 |
| CCACACAG | 0.165 |
| CACATGAG | 0.065 |
| AGTATGAG | 0.0941 |
| AACACACG | 0.00318 |
| GATATATC | 0.0354 |
| ATGAACCG | 0.0189 |
| CTAGTCAA | 0.124 |
| CTTACCCC | -0.156 |
| CAAGCAAG | -0.0582 |
| ATCTCCAT | 0.0116 |
| AGTCAGGC | 0.404 |
| ACTTGGGA | -0.155 |
| ATGGGTGC | 0.0292 |
| GATGACTA | 0.447 |
| GAGCACTA | 0.0167 |
| CTCAATCC | -0.0448 |
| AGTCAACA | 0.19 |
| ACTACTAA | 0.0623 |
| CTGTATCA | -0.0153 |
| CGTATACG | 0.107 |
| AGGACGCG | -0.226 |
| ATATCTTC | 0.11 |
| ACCAACCA | 0.163 |

| Sequence | PBM E-score |
| --- | --- |
| CGACTCCA | 0.4 |
| AGAGACTC | 0.222 |
| ACCTGACG | -0.0943 |
| AGTCAGAT | 0.27 |
| GAGTCAAA | 0.312 |
| AGTTACTC | 0.0219 |
| ACTTCTTC | -0.00857 |
| CTTGAGTA | 0.0408 |
| CCGCCCCC | -0.17 |
| ACGACTCA | 0.445 |
| CGACTACC | 0.22 |
| CACTCAGA | 0.12 |
| AGGTCATA | 0.0299 |
| CATATCGA | 0.292 |
| GATGACCA | 0.13 |
| ATCACCCA | 0.223 |
| GAGCCAAC | -0.0688 |
| AATGATGA | 0.163 |
| AGTGACCG | -0.117 |
| ATCTTGGA | 0.0371 |
| CCGGAGTC | 0.421 |
| CAATCCTG | 0.122 |
| CTGAGCCA | 0.247 |
| CTTGACTC | 0.262 |
| AAGGGCTC | -0.218 |

| Sequence | PBM E-score |
| --- | --- |
| CGACTCAG | 0.428 |
| ACCGATGA | 0.00055 |
| CCCTTAAC | -0.168 |
| GACCCATA | 0.251 |
| ACCGCGCT | 0.0474 |
| GTCAGGTA | 0.126 |
| GTTCATTA | -0.0167 |
| AACAGCTC | 0.0178 |
| AAGCTAGT | -0.0022 |
| AGGGGCGG | 0.348 |
| AGGAGTGG | 0.0494 |
| ACAGGTTG | 0.0217 |
| TCAGTCAA | 0.114 |
| GATACTGA | 0.159 |
| TAGTTATA | 0.00574 |
| AAAGAATG | 0.0281 |
| GCAAAATA | 0.00706 |
| CTTAAGCC | -0.234 |
| TACTAACA | 0.145 |
| CGTGAGCC | 0.0956 |
| ACACATAA | 0.119 |
| CTGTGTAA | 0.134 |
| AGATCGAC | -0.0907 |
| ATTGACTA | 0.236 |

Reference: the supplement of paper PMC3334620
